For assay [1], the target named is Bile acid receptor (Homo sapiens) (UniProt Q96RI1). Description: ATG_IR1_CIS: Attagene CIS-FACTORIAL HepG2 Assay for human Nuclear Receptor Subfamily 1 Group H Member 4 (NR1H4), IR1 submotif (AID 2282946). Particulars: IR1 reporter transcription, actives raise or lower the signal. A digest of the protocol: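 HepG2 cells transiently transfected with multiplexed cis-element reporter units read endogenous transcription factor activity. After 24 h compound exposure, reporter mRNA was quantified by RT-PCR, fluorescent labelling, HpaI digestion and capillary electrophoresis; bidirectional fitting versus DMSO baseline.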
Sequence of Bile acid receptor (Homo sapiens) (Q96RI1 whole entry, looked up): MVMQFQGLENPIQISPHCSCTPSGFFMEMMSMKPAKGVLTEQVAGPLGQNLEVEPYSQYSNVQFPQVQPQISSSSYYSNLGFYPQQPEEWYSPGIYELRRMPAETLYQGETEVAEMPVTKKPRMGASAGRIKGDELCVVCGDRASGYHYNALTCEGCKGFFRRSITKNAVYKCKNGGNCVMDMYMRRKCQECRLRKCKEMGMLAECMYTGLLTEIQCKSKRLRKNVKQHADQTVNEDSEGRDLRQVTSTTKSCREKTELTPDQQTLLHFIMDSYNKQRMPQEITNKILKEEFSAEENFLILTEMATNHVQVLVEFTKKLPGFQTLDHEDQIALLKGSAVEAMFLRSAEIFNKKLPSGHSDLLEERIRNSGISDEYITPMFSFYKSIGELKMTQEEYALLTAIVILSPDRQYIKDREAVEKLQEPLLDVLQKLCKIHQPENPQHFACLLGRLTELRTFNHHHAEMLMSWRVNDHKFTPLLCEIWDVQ

Assay [2] in a line: ATG_GRE_CIS: Attagene CIS-FACTORIAL HepG2 Assay for human Glucocorticoid Response Elements (GRE) (AID 2282947). Particulars: HepG2 GRE cis-reporter, Attagene multiplex mRNA; actives raise or lower the signal. A digest of the protocol:
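Reporter transcripts read by RT-PCR with capillary electrophoresis fluorescence after a 24 h chemical exposure of HepG2 cells transiently transfected with multiple cis-element reporter units. Gain or loss fitted against DMSO.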

Assay [3] can be described thus: ATG_ISRE_CIS: Attagene CIS-FACTORIAL HepG2 Assay for human Interferon Regulatory Factor 1 (IRF1) binding to an Interferon-Stimulated Response Element (ISRE) (AID 2282948). The settings on record: HepG2 ISRE cis-reporter (Attagene), mRNA transcription readout; actives raise or lower the signal. The method in brief: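 Multiplexed mRNA reporter readout in human liver HepG2 cells: cis-element-driven reporters transfected, compound added for 24 h, transcripts amplified, fluorescently labelled and sized by capillary electrophoresis; curve fitting bidirectional against DMSO.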

Assay [4] in a line: ATG_M_32_CIS: Attagene CIS-FACTORIAL HepG2 Assay for M32 Transcription Factor (Internal Marker) (AID 2282949).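 Also: background control marker of the multiplexed CIS panel rather than a real target.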 The settings on record: HepG2 Attagene cis-factorial M32 reporter, mRNA; actives raise or lower the signal. The method in brief: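 HepG2 human liver cells transiently transfected with cis-promoter-driven multiple reporter transcription units, dosed 24 h. Reporter mRNA quantified by RT-PCR, FAM-labelled primer extension, HpaI digest and capillary electrophoresis; bidirectional fit versus DMSO baseline.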

Assay [5] is described as follows: ATG_M_06_CIS: Attagene CIS-FACTORIAL HepG2 Assay for M06 Transcription Factor (Internal Marker) (AID 2282950). The settings on record: HepG2 Attagene CIS-FACTORIAL M06 internal marker reporter; actives raise or lower the signal. A digest of the protocol:
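One of many multiplexed endpoints: HepG2 reporter mRNA after 24 h dosing, detected by RT-PCR and capillary electrophoresis fluorescence; gain or loss of signal analysed against DMSO.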

Assay [6] concerns the target Hypoxia-inducible factor 1-alpha (Homo sapiens) (UniProt Q16665). Description: ATG_HIF1a_CIS: Attagene CIS-FACTORIAL HepG2 Assay for human Hypoxia Inducible Factor 1 (HIF1A) (AID 2282951). The settings on record: HepG2 Attagene cis-factorial HIF1a reporter transcription; actives raise or lower the signal. The method in brief: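 Cis-element reporter constructs were transiently transfected into HepG2 cells, which were treated for 24 h; reporter RNA was reverse-transcribed, amplified, labelled and resolved by capillary electrophoresis.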

For assay [7], the target named is Hepatocyte nuclear factor 6 (Homo sapiens) (UniProt Q9UBC0). Description: ATG_HNF6_CIS: Attagene CIS-FACTORIAL HepG2 Assay for human Hepatocyte Nuclear Factor 6 (HNF6) (AID 2282952). Particulars: HepG2 Attagene cis-factorial HNF6 reporter transcription; actives raise or lower the signal. The method in brief:
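Endogenous factor activity read in transiently transfected HepG2 via promoter-regulated reporter transcripts. RNA harvested 24 h post-dosing, reverse-transcribed, PCR-amplified, FAM-labelled, HpaI-digested and resolved by capillary electrophoresis; fitted in both directions against DMSO.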

Assay [8] concerns the target Heat shock factor protein 1 (Homo sapiens) (UniProt Q00613). Description: ATG_HSE_CIS: Attagene CIS-FACTORIAL HepG2 Assay for human Heat Shock Transcription Factor 1 (HSE) (AID 2282953). Particulars: HepG2 HSE cis-reporter, Attagene RNA transcription; actives raise or lower the signal. The method in brief: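 Using HepG2 with transfected cis-driven reporter constructs, compound effects on endogenous factor activity are scored as reporter mRNA change at 24 h. Detection: RT-PCR, HpaI digestion, capillary electrophoresis; bidirectional fitting to DMSO.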

A short description of assay [9]: ATG_MRE_CIS: Attagene CIS-FACTORIAL HepG2 Assay for human Metal Responsive Element (MRE) (AID 2282954). The settings on record: HepG2 MRE cis-reporter transcription, Attagene multiplex; actives raise or lower the signal. The method in brief: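 Endogenous MRE-dependent transcription read as reporter mRNA in transiently transfected human HepG2 cells at 24 h. RNA reverse-transcribed, PCR-amplified, labelled and resolved by capillary electrophoresis; gain or loss relative to DMSO.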

Assay [10] has as its target Paired box protein Pax-6 (Homo sapiens) (UniProt P26367). In words: ATG_Pax6_CIS: Attagene CIS-FACTORIAL HepG2 Assay for human Paired Box 6 (PAX6) (AID 2282956). The settings on record: HepG2 CIS-FACTORIAL PAX6 reporter transcription, RNA readout; actives raise or lower the signal. A digest of the protocol: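 Fluorescent RT-PCR products separated by capillary electrophoresis report PAX6-linked promoter mRNA in HepG2 cells 24 h post-dose. Curves fitted bidirectionally, DMSO as negative control.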

Assay [11] is described as follows: ATG_PXRE_CIS: Attagene CIS-FACTORIAL HepG2 Assay for human Pregnane X Receptor Element (PXRE) (AID 2282957). The settings on record: HepG2 Attagene CIS-FACTORIAL PXRE reporter, mRNA; actives raise or lower the signal. The method in brief: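 Reporter transcripts under endogenous PXR-responsive cis-regulation quantified from total RNA of transfected HepG2 cells 24 h post-dosing, via RT-PCR with fluorescent primer extension and capillary electrophoresis. Gain or loss of signal fitted against DMSO baseline.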

Assay [12] is described as follows: ATG_PPRE_CIS: Attagene CIS-FACTORIAL HepG2 Assay for human Peroxisome Proliferator-activated Response Element (PPRE) (AID 2282958). The settings on record: HepG2 PPRE cis-element reporter, Attagene transcription factor profiling; actives raise or lower the signal. The method in brief: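 DMSO served as negative control and baseline for bidirectional curve fitting. Signal came from PPRE-regulated reporter mRNA in HepG2 cells, measured 24 h post-dosing by RT-PCR, 6-FAM primer extension and capillary electrophoresis.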

Assay [13] deals with Transcription factor Sp1 (Homo sapiens) (UniProt P08047). In words: ATG_Sp1_CIS: Attagene CIS-FACTORIAL HepG2 Assay for human Specificity Protein 1 (Sp1) (AID 2282961). Particulars: HepG2 Sp1 cis-reporter transcription, actives raise or lower the signal. The method in brief: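 Chemicals are dosed onto HepG2 cells transfected with multiple cis-promoter reporter constructs, and after 24 h reporter RNA is reverse-transcribed, PCR-amplified and resolved by capillary electrophoresis for fluorescence quantitation; activity is scored up or down against DMSO.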
Sequence of Transcription factor Sp1 (Homo sapiens) (P08047 whole entry, looked up): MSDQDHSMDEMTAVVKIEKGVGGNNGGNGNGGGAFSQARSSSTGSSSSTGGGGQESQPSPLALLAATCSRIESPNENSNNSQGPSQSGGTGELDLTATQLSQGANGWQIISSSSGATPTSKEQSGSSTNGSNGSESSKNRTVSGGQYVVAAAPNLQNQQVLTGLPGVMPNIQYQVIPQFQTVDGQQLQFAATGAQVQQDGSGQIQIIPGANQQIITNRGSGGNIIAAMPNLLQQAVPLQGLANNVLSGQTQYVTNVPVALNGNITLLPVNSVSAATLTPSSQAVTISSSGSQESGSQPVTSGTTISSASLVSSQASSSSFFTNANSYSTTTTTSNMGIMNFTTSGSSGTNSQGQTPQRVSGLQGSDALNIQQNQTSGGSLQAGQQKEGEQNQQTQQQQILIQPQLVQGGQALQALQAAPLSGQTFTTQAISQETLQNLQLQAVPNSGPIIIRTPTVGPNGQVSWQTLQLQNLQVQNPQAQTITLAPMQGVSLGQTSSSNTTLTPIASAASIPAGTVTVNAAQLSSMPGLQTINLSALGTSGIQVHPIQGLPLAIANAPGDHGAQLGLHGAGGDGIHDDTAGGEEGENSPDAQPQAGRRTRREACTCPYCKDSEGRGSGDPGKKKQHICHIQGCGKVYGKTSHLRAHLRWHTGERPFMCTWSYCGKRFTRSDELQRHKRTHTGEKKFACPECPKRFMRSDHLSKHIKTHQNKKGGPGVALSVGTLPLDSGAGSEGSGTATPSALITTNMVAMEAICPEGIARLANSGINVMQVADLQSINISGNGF

Assay [14] can be described thus: ATG_SREBP_CIS: Attagene CIS-FACTORIAL HepG2 Assay for human Sterol Regulatory Element Binding (SREBP) (AID 2282962). The settings on record: HepG2 Attagene cis-factorial SREBP reporter, mRNA; actives raise or lower the signal. A digest of the protocol:
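Endogenous factor activity is measured in HepG2 through multiplexed reporter units under cis-element control. Following a 24 h incubation, reporter transcripts are reverse-transcribed, PCR-amplified and sized by capillary electrophoresis; activity is fitted in both directions relative to DMSO.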

Assay [15] deals with Signal transducer and activator of transcription 3 (Homo sapiens) (UniProt P40763). In words: ATG_STAT3_CIS: Attagene CIS-FACTORIAL HepG2 Assay for human Signal Transducer and Activator of Transcription 3 (STAT3) (AID 2282963). Particulars: HepG2, Attagene cis-factorial STAT3 reporter transcription; actives raise or lower the signal. A digest of the protocol:
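Readout is reporter transcript quantified by RT-PCR and capillary electrophoresis, with 6-FAM primer extension and HpaI digestion. Total RNA is taken 24 h after dosing transiently transfected HepG2 carrying cis-regulated reporter units. Bidirectional fit against DMSO.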

Assay [16] in a line: ATG_TA_CIS: Attagene CIS-FACTORIAL HepG2 Assay for human TA Basal Promoter (AID 2282964). The settings on record: HepG2 Attagene CIS-factorial TA basal promoter reporter; actives raise or lower the signal. The method in brief: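 Transient MRTU transfection of HepG2 preceded 24 h compound exposure. Reporter mRNA levels were then read by RT-PCR with capillary electrophoresis, and this background-control endpoint was fitted bidirectionally to DMSO.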

Assay [17] is described as follows: ATG_TCF_b_cat_CIS: Attagene CIS-FACTORIAL HepG2 Assay for human T-Cell-Factor with beta-catenin (TCF/b-cat) (AID 2282965). Particulars: HepG2 TCF/beta-catenin cis-reporter transcription, actives raise or lower the signal. The method in brief:
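Endogenous transcription factor activity is captured through cis-promoter reporter constructs transiently introduced into human HepG2 liver cells. Induced reporter mRNA is measured after 24 h and fitted bidirectionally relative to DMSO.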

Assay [18] is described as follows: ATG_PBREM_CIS: Attagene CIS-FACTORIAL HepG2 Assay for human Phenobarbital-responsive Enhancer Module (PBREM) (AID 2282955). Particulars: HepG2 PBREM cis-reporter, Attagene multiplexed transcription; actives raise or lower the signal. The method in brief: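 Multiplexed cis-reporter readout in human hepatoma HepG2 cells; PBREM-regulated transcript quantified after 24 h exposure by fluorescent RT-PCR fragment analysis. Signal changes up or down fitted relative to DMSO.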

A short description of assay [19]: ATG_Sox_CIS: Attagene CIS-FACTORIAL HepG2 Assay for human SRY-box transcription factor (SOX) (AID 2282960). The settings on record: HepG2 Attagene cis-factorial SOX reporter, mRNA; actives raise or lower the signal. A digest of the protocol: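 Fluorescence-labelled cDNA fragments from reporter transcripts, sized by CE, give the signal. Cells: HepG2, transiently transfected with cis-regulated reporter units. Exposure 24 h; DMSO negative control; bidirectional curve fitting.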

Assay [20] is described as follows: ATG_RORE_CIS: Attagene CIS-FACTORIAL HepG2 Assay for human RAR-related Orphan Receptor Element (RORE) (AID 2282959). Particulars: HepG2 Attagene cis-factorial RORE reporter, mRNA; actives raise or lower the signal. A digest of the protocol: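 Transfect HepG2 with MRTUs; treat 24 h; extract RNA; RT with oligo(dT); PCR with reporter-specific primers; 6-FAM primer extension; HpaI digest 2 h at 37 C; capillary electrophoresis. Fit vs DMSO, bidirectional.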

Activity calls are given as the source filed them. The calls were made as follows: active = hit-call score of the fitted dose curve at least 0.9, where 1 is the maximum; inactive = score below 0.9.

Sequence of Signal transducer and activator of transcription 3 (Homo sapiens) (P40763 whole entry, looked up): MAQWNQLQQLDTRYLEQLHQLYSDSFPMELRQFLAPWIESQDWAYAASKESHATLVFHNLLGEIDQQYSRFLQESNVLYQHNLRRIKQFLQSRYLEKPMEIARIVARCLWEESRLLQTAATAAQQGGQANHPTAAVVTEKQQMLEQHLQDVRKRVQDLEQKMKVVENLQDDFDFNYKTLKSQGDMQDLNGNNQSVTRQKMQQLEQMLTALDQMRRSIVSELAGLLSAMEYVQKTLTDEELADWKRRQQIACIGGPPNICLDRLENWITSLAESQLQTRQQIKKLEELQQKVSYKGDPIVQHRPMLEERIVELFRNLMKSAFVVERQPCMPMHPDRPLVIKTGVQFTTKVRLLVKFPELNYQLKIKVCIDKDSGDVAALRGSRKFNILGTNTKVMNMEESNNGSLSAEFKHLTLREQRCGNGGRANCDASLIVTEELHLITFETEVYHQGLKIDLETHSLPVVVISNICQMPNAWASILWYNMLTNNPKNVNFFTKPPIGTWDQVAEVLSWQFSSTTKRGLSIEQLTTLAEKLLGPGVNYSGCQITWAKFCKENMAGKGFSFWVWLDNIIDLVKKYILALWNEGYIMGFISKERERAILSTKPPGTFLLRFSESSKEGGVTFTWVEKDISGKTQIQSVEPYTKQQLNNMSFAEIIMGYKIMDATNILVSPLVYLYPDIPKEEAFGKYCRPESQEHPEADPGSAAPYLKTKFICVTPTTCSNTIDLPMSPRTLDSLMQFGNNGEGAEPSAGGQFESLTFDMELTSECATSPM
Sequence of Heat shock factor protein 1 (Homo sapiens) (Q00613 whole entry, looked up): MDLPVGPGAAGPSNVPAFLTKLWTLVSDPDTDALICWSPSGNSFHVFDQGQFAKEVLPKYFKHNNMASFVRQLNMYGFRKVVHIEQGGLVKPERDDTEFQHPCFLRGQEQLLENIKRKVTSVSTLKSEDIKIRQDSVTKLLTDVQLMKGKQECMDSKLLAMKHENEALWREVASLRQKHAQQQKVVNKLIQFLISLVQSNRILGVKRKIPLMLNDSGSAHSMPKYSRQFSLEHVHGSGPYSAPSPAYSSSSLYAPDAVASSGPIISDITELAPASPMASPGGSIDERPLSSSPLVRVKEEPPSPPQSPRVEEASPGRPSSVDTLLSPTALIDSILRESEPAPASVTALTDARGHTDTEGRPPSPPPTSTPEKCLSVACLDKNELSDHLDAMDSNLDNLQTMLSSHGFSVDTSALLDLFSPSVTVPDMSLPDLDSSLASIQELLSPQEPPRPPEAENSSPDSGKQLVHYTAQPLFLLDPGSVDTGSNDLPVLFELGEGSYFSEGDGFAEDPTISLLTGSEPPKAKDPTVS
Sequence of Hepatocyte nuclear factor 6 (Homo sapiens) (Q9UBC0 whole entry, looked up): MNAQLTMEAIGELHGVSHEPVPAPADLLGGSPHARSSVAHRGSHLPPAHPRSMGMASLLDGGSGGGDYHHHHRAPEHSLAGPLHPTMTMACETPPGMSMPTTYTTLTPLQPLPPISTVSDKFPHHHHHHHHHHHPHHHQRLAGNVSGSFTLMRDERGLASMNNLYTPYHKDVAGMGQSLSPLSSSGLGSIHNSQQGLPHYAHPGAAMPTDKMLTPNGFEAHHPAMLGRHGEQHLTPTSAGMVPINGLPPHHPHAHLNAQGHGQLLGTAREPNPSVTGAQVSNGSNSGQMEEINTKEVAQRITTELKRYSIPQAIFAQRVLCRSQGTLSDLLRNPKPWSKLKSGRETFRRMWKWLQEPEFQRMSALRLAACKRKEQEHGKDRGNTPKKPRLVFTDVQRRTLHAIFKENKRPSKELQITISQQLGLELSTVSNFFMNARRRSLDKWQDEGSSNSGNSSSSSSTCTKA
Sequence of Paired box protein Pax-6 (Homo sapiens) (P26367 whole entry, looked up): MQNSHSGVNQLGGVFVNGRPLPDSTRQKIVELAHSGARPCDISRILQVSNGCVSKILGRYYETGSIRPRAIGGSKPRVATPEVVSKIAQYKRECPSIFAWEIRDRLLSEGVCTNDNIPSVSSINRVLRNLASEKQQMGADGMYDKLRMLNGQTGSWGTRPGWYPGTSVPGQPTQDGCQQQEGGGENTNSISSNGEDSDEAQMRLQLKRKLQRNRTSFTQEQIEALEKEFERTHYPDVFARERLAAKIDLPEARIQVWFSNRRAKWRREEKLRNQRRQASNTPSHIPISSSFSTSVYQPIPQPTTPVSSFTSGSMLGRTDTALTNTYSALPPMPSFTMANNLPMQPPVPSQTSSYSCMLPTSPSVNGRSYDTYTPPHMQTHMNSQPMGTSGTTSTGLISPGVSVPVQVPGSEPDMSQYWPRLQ
Sequence of Hypoxia-inducible factor 1-alpha (Homo sapiens) (Q16665 whole entry, looked up): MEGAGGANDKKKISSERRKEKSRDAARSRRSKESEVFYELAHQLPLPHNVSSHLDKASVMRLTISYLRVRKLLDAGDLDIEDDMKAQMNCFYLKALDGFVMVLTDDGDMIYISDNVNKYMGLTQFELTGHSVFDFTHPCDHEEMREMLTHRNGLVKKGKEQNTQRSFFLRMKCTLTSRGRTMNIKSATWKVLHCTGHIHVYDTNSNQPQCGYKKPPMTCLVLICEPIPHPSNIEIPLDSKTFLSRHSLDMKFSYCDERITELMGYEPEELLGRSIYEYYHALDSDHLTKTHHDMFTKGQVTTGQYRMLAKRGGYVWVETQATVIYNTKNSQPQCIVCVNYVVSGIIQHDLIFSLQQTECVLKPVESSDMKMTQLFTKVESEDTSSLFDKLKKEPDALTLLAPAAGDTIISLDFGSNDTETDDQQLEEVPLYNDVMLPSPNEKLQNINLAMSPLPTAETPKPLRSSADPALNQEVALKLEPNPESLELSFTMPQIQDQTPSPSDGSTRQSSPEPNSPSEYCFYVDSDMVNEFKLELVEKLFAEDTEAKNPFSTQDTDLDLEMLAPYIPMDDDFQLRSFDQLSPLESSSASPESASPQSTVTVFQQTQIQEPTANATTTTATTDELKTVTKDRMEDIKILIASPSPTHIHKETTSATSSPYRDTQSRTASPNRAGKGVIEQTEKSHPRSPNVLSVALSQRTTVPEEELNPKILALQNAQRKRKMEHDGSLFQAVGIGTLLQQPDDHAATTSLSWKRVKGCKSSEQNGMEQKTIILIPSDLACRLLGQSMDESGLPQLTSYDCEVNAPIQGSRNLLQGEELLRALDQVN

For `CC(=O)CC(=O)Nc1ccccc1`, the call in assay [1], in [2], in assay [3], in [4], in assay [5] and in [7] was inactive. Further, the compound was called inactive in assay [8], in assay [9], in assay [10], in assay [11], in assay [12] and in assay [13]. Moreover, the compound was classed as inactive in [14], in [15], in assay [16] and in [17]. Moreover, the AC50 in assay [6] was 24.2 µM (active).

With `NCC1CCCC(CN)C1` (stereo not drawn), the result in [1], in assay [2], in assay [3], in [4], in assay [5] and in [6] was inactive. Besides, the compound was called inactive in [7], in assay [8], in [9], in assay [18], in assay [10] and in assay [11]. Besides, the outcome in [19], in assay [13], in [14], in assay [15], in [16] and in assay [17] was inactive.

Consider `O=C(Nc1ccc2c(c1)Cc1ccccc1-2)C(F)(F)F`, for which the call in [1], in assay [2], in assay [3], in [4], in [5] and in assay [7] was inactive. Moreover, the call in assay [8], in assay [9], in [18], in assay [10], in assay [19] and in assay [13] was inactive. Besides, the call in assay [14], in assay [15], in [16] and in assay [17] was inactive. The half-maximal activity concentration (AC50) is 22.6 µM (active) in assay [6], 27.7 µM (active) in [11] and 17.5 µM (active) in [20].

Turning to `C=Cc1ccncc1`, the outcome in assay [1], in assay [2], in assay [4], in assay [5], in [6] and in assay [15] was inactive. Besides, the compound was classed as inactive in assay [16]. The half-maximal activity concentration (AC50) was 55.9 µM (active) in assay [3]; 33.9 µM (active) in [7]; 75.8 µM (active) in assay [8]; 28.2 µM (active) in assay [9]; 33.1 µM (active) in assay [10]; 33.1 µM (active) in assay [11]. Also, the AC50 in assay [12] was 13.5 µM (active); in [20], 10.2 µM (active); in [19] it was 21.8 µM (active); in [13], 27.1 µM (active); in [14] it was 17.1 µM (active); in [17], 57 µM (active).
